The record followed here is the antibiotic and cytotoxicity screens of Wong et al. (2023).

Molecules are shown by their SMILES. In all, about 39,000 compounds went through this assay and about 3,300 (8.5%) were called active. Many of the other results were omitted from the sample, so actives are more common in it than they were.

The subject of this experiment is HepG2. Briefly: cytotoxicity call (relative viability < 0.9). Particulars: 10 µM.
In the case of `Cc1ccc(S(=O)(=O)Nc2ccc3c(c2)C(=O)N([C@H](C)CO)C[C@@H](C)[C@H](CN(C)Cc2ccc4c(c2)OCO4)OCCCC[C@@H](C)O3)cc1`, the cytotoxicity call was “inactive”. On to `C[C@@H]1CN([C@@H](C)CO)C(=O)c2cc(NC(=O)Nc3ccc(F)cc3)ccc2O[C@@H](C)CCCCO[C@H]1CN(C)Cc1ccc(Cl)c(Cl)c1`, for which the cytotoxicity call was “inactive”.

On to `C[C@@H]1CN([C@@H](C)CO)C(=O)c2cc(NC(=O)Nc3ccc(C(F)(F)F)cc3)ccc2O[C@@H](C)CCCCO[C@@H]1CN(C)CC1CCCCC1`, for which the cytotoxicity call was “active”. Turning to `C[C@@H]1CN([C@H](C)CO)C(=O)Cc2cc(NC(=O)CCN3CCOCC3)ccc2O[C@H]1CN(C)S(=O)(=O)c1cccs1`, the cytotoxicity call is “inactive”. For the compound `C[C@H](C(=O)N(C)C[C@@H]1OCc2ccccc2-c2c(n(C)c3ccccc23)C(=O)N([C@@H](C)CO)C[C@@H]1C)c1ccccc1`, the cytotoxicity call is “inactive”. As for `O=C(NN=Cc1ccc([N+](=O)[O-])o1)c1ccc(O)cc1`, the cytotoxicity call was “active”. For the compound `O=C(C[C@@H]1CC[C@H](NC(=O)CN2CCOCC2)[C@H](CO)O1)NCc1cccc(F)c1`, the cytotoxicity call was “inactive”. For the compound `C[C@@H]1CN([C@H](C)CO)C(=O)Cc2cc(NS(=O)(=O)c3cn(C)cn3)ccc2O[C@@H]1CN(C)CC1CC1`, the cytotoxicity call is “inactive”. To `N=C(N)N/N=C1\CCc2c(C(=N)N)cccc21` belongs “inactive”; to `C[C@H](CO)N1C[C@H](C)[C@@H](CN(C)C(=O)Nc2ccc(C(F)(F)F)cc2)OCCCC[C@H](C)Oc2ccc(NS(=O)(=O)c3ccc(Cl)cc3)cc2C1=O`, “active”; to `CC#CC(=O)NS(=O)(=O)c1ccccc1`, “inactive”. For the compound `Cc1noc(C)c1S(=O)(=O)Nc1cccc2c1O[C@@H](CN(C)Cc1ccc(Oc3ccccc3)cc1)[C@@H](C)CN([C@@H](C)CO)C2=O`, the cytotoxicity call was “inactive”.

Regarding `OCc1cc(O)c2c(O)c3c(O)cccc3c(O[C@@H]3O[C@H](CO)[C@H](O)[C@@H](O)[C@H]3O)c2c1`, the cytotoxicity call was “inactive”. To `C[C@H]1CCCCO[C@H](CN(C)C(=O)c2ccncc2)[C@@H](C)CN([C@@H](C)CO)C(=O)c2cc(NS(=O)(=O)c3ccc(Cl)cc3)ccc2O1` belongs “inactive”; to `C[C@@H]1CN([C@@H](C)CO)C(=O)c2cc(NC(=O)Nc3ccc(F)cc3)ccc2O[C@@H](C)CCCCO[C@H]1CN(C)CC1CC1`, “inactive”; to `Cc1noc(C)c1S(=O)(=O)N(C)C[C@H]1OCCCC[C@H](C)Oc2ccc(NS(=O)(=O)c3cn(C)cn3)cc2C(=O)N([C@@H](C)CO)C[C@@H]1C`, “inactive”. To `C[C@@H]1CN([C@H](C)CO)C(=O)c2cc(NC(=O)CCCCCC(=O)Nc3ccccc3N)ccc2O[C@@H]1CN(C)Cc1ccc(Oc2ccccc2)cc1` belongs “active”; to `C[C@@H]1CN([C@H](C)CO)C(=O)Cc2cc(NC(=O)CCCCCC(=O)Nc3ccccc3N)ccc2O[C@@H]1CN(C)Cc1ccc(Oc2ccccc2)cc1`, “active”. As to `CN(C)CC#Cc1ccc([C@H]2[C@@H](CO)N3CCCCN(C(=O)CN(C)C)C[C@@H]23)cc1`, the cytotoxicity call is “inactive”.

`Nc1ccn([C@@H]2O[C@H](CO)[C@H](O)[C@@H]2O)c(=O)n1`: the cytotoxicity call was “inactive”. On to `C[C@@H]1CN([C@@H](C)CO)S(=O)(=O)c2ccc(C#Cc3ccccc3F)cc2O[C@@H]1CN(C)CC1CC1`, for which the cytotoxicity call was “inactive”.

Consider `COc1ccc(S(=O)(=O)Nc2cccc3c2O[C@H](CN(C)Cc2ccc(Oc4ccccc4)cc2)[C@H](C)CN([C@H](C)CO)C3=O)cc1`, for which the cytotoxicity call was “inactive”. To `C[C@H](CO)N1C[C@H](C)[C@H](CN(C)S(=O)(=O)c2ccc(Cl)cc2)Oc2ccc(NS(C)(=O)=O)cc2CC1=O` belongs “inactive”. To `C[C@@H]1CN([C@H](C)CO)C(=O)c2cc(NC(=O)Nc3cccc4ccccc34)ccc2O[C@@H](C)CCCCO[C@@H]1CN(C)Cc1ccc2c(c1)OCO2` belongs “active”; to `C[C@@H]1CCCCO[C@H](CN(C)Cc2ccc3c(c2)OCO3)[C@H](C)CN([C@@H](C)CO)C(=O)c2cc(NS(=O)(=O)c3ccc(Cl)cc3)ccc2O1`, “active”; to `C[C@@H]1CCCCO[C@@H](CN(C)Cc2ccc3c(c2)OCO3)[C@H](C)CN([C@H](C)CO)C(=O)c2cc(NC(=O)Nc3cccc4ccccc34)ccc2O1`, “active”. To `CC(C)(C)OC(=O)CC[C@]12N=C(c3ccc(OCCCO)cc3)O[C@H]1c1ccccc1N(Cc1ccccc1)C2=O` belongs “inactive”. For the compound `C[C@H](CO)N1C[C@H](C)[C@@H](CN(C)Cc2ccc(Oc3ccccc3)cc2)Oc2ccc(NC(=O)Cc3cn(C)c4ccccc34)cc2CC1=O`, the cytotoxicity call is “inactive”.

For `C[C@@H]1CN([C@H](C)CO)C(=O)Cc2cc(NS(=O)(=O)c3cccs3)ccc2O[C@@H]1CN(C)Cc1ccc(Oc2ccccc2)cc1`, the cytotoxicity call was “active”. To `O=C(N[C@@H](c1ccc(-c2ccccc2)cc1)c1cnccn1)C1CCN(CCOc2ccc(F)cc2)CC1` belongs “active”.

In the case of `C[C@H](CO)N1C[C@H](C)[C@H](CN(C)Cc2ccc(-c3ccccc3)cc2)Oc2c(NC(=O)c3ccc(-c4nccs4)cc3)cccc2C1=O`, the cytotoxicity call was “inactive”. To `C[C@H]1CN([C@@H](C)CO)C(=O)Cc2cc(NS(=O)(=O)c3ccc(F)cc3)ccc2O[C@H]1CN(C)Cc1ccc(-c2ccccc2)cc1` belongs “inactive”. To `Cn1cnc(CN)c1` belongs “inactive”; to `Cc1noc(C)c1S(=O)(=O)Nc1ccc2c(c1)C(=O)N([C@@H](C)CO)C[C@H](C)[C@H](CN(C)C(=O)Nc1cccc3ccccc13)OCCCC[C@H](C)O2`, “inactive”. Turning to `CCc1nc2ccc(C(=O)Nc3cc(-c4ccccc4)ccc3OC)cn2c1N(C)CCCc1ccccc1`, the cytotoxicity call was “inactive”. To `Cc1noc(C)c1S(=O)(=O)N(C)C[C@@H]1OCCCC[C@@H](C)Oc2ccc(NC(=O)Nc3ccc(C(F)(F)F)cc3)cc2C(=O)N([C@H](C)CO)C[C@H]1C` belongs “inactive”; to `NC[C@@H](O)c1ccc2ccccc2c1`, “inactive”. To `O=C(O)CC1CCOCC1` belongs “inactive”. To `CC(C)N1C[C@@H](CNCc2ccc(Oc3ccccc3)cc2)Oc2c(NC(=O)c3ccncc3)cccc2C1=O` belongs “inactive”.
